# Assay results as given in PubChem BioAssay AID1851 (National Center for Advancing Translational Sciences (NCATS), 2009).
# About 5,100 (32%) of roughly 16,000 compounds were called active. Inconclusive results (about 25%) are left out. Calls follow the shape of the dose curve; as a rule, active = well fitted curve in the direction sought with a large enough effect; inconclusive = small, poorly fitted or top-dose-only effect, or effect the other way; inactive = no such curve, though single readings can be large or run the other way. The list shows a part of the results.
# Molecular target: Cytochrome P450 3A4 (Homo sapiens) (UniProt P08684)
# Assay: Cytochrome panel assay with activity outcomes
# Conditions: recombinant CYP, pro-luciferin dealkylation, luminescence, p450-cyp3a4; series mostly up to 57.1 µM; activity, negative = inhibition: at the top concentration
# % is scaled to controls: 0 for no effect and ±100 for the full control effect.
# Cytochrome P450 3A4 (Homo sapiens), sequence (P08684 whole entry, looked up): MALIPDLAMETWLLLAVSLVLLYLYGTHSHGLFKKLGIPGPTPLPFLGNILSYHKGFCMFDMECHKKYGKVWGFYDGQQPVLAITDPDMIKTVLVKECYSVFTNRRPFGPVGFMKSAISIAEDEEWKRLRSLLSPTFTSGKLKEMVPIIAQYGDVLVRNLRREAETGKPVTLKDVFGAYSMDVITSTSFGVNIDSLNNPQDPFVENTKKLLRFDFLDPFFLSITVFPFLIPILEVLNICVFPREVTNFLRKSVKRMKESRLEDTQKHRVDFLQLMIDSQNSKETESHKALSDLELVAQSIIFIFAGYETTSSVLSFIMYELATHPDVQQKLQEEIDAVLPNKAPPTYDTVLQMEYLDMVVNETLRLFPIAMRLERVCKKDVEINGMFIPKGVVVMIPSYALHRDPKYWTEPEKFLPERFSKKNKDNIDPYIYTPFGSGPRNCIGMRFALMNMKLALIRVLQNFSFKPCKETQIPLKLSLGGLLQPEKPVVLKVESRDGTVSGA
SMILES,"activity, negative = inhibition",AC50
CC(=O)N1CC(=O)N(OCc2ccccc2)C1c1ccc(Cl)cc1Cl (stereo not drawn),–,10 µM (active)
COc1ccc(NC(=O)C2CCN(C(=O)c3cccs3)CC2)c(OC)c1,–,28.2 µM (active)
N[C@H](CCC(=O)NCS(=O)(=O)O)C(=O)O,-6.84% (inactive),–
COCCNC(=O)[C@H](C)[C@H]1C[C@]1(C)[C@H](NC(=O)OCc1ccccc1)c1ccccc1,–,3.16 µM (active)
COc1cccc(C=NC=Nc2cccc(OC)c2)c1,–,20 µM (active)
Cc1cccc(CNc2ncncc2-c2ccccc2Cl)c1,–,0.2 µM (active)
CN1CCN(c2ncc3nc(-c4cc(F)cc(F)c4)c(=O)n(CCc4ccccc4)c3n2)CC1,–,25.1 µM (active)
CC(C)C(=O)Nc1ccc(C(=O)NNC(=O)CCCOc2ccc(Cl)cc2Cl)cc1,-17.2% (inactive),–
CS(=O)(=O)Nc1cccc(-c2cncnc2NCc2cccs2)c1,–,0.398 µM (active)
Cn1c(Cc2cccc3ccccc23)nnc1SCC(=O)N1CCN(c2ccccc2)CC1,–,1.58 µM (active)
c1nc(NC2CCNCC2)c2cc(-c3ccc4c(c3)OCO4)ccc2n1,–,25.1 µM (active)
O=S(=O)(N/N=C/c1ccc2c(c1)OCCO2)c1ccc(Cl)cc1,–,14.1 µM (active)
Cc1cc(C)nc(NC(=O)/C=C/c2ccc(Cl)cc2Cl)c1,4.58% [at 2.29 µM] (inactive),–
CSc1nc(C)cc(Nc2ccc(O)c(CN3CCOCC3)c2)n1,0.709% [at 11.4 µM] (inactive),–
CC1(C)CCC=[N+]1[O-],16.1% (inactive),–
COCCn1c(=O)c(C)nc2cnc(N3CCNCC3)nc21,-23.2% (inactive),–
C[C@@H](C(=O)NCc1nc2ccccc2[nH]1)[C@@H]1C[C@@]1(C)[C@@H](NC(=O)OCc1ccccc1)c1ccccc1,–,1 µM (active)
CS(=O)(=O)Nc1cccc(-c2ccc3ncnc(NC4CCNCC4)c3c2)c1,-27.5% (inactive),–
COC(=O)[C@H]1C[C@@H]1[C@H](NC(=O)c1cc(C)nn1C)c1ccccc1,–,6.31 µM (active)
Cc1ncc([N+](=O)[O-])n1CC(=O)NCc1ccccc1,0.475% (inactive),–
CCCCn1c(SCc2c(C)noc2C)nc2cc(S(N)(=O)=O)ccc21,–,0.708 µM (active)
COc1ccc2c(c1)-c1ccccc1S(=O)(=O)N2C(C)=O,-6.85% (inactive),–
Cn1c(=O)c2c(ncn2CN2CCN(Cn3cnc4c3c(=O)n(C)c(=O)n4C)CC2)n(C)c1=O,3.42% [at 11.4 µM] (inactive),–
O=[N+]([O-])c1ccc(N2CCCC2)cc1N1CCCC1,-24.1% (inactive),–

SMILES,"activity, negative = inhibition",AC50
O=C(Nc1ccc(Nc2ccc3c(c2)C(=O)c2ccccc2C3=O)c2c1C(=O)c1ccccc1C2=O)c1ccccc1,-7.98% [at 11.4 µM] (inactive),–
CC(C)NC(=O)N1CCC2(CC1)CCN(S(C)(=O)=O)CC2,-7.29% (inactive),–
Cn1c(=O)c2c(nc(N/N=C\c3ccccc3C(=O)O)n2C)n(C)c1=O,5.51% [at 11.4 µM] (inactive),–
O=C(O)C[C@@H](C(=O)O)c1ccccc1[N+](=O)[O-],0.874% [at 11.4 µM] (inactive),–
CCCCN(C(=O)Nc1ccc(OCC)cc1)C1CCN(C(C)=O)CC1,-4.5% (inactive),–
CC(C)(N=NC(C)(C)C(=N)N)C(=N)N,-6.94% [at 11.4 µM] (inactive),–
CN(C)CCNc1nc2c(c(=O)n(C)c(=O)n2C)n1C,-5.65% [at 11.4 µM] (inactive),–
CN1CCN(C(=O)c2ccc(-n3cccc3)cc2)CC1,-11.5% (inactive),–
CC(=O)C=NCC(=O)O,-0.504% [at 11.4 µM] (inactive),–
COc1ccc(/C=N/NC(=O)c2ccccc2)cc1CN1CCN(c2ccc(F)cc2)CC1,-19.8% (inactive),–
c1cncc(CNCc2cccnc2)c1,-27.6% [at 11.4 µM] (inactive),–
CCOc1ccc(C(=O)CN2CCN(S(=O)(=O)c3ccc(F)cc3)CC2)cc1,–,6.31 µM (active)
COc1ccc(C(=O)NC2(C(F)(F)F)C(=O)Nc3c2c(=O)[nH]c(=O)n3CCc2ccc(OC)c(OC)c2)cc1 (stereo not drawn),-10.4% (inactive),–
CCN1CCc2c(sc(N)c2C(N)=O)C1,-1% (inactive),–
CSC1(SC2=NCCN2)SC2(NCCN2)S1,–,1.26 µM (active)
C[C@@H](CCCCC(=O)Nc1ccc(C(F)(F)F)cc1)NCCc1cnc[nH]1,–,5.01 µM (active)
O=C(Cc1ccccc1)N/N=C\c1ccc(Br)o1,-20.2% (inactive),–
Cc1ccc(C)c(NC(=O)C2C3CCCC2C3c2ccccc2)c1 (stereo not drawn),17.3% (inactive),–
CCn1c(SC)nnc1C1CCN(S(=O)(=O)c2ccc(OC)cc2)CC1,-23.7% (inactive),–
Cc1ccc(N(C(=O)Cn2nnc(-c3ccc(F)cc3)n2)C(CC(C)C)C(=O)NCC2CCCO2)cc1 (stereo not drawn),–,14.1 µM (active)
Cc1ccc(CNC(=O)Cn2c(=O)oc3ccccc32)o1,1.22% [at 11.4 µM] (inactive),–
COc1cccc(-c2cncnc2NCc2ccc(OC)cc2OC)c1,–,0.501 µM (active)
COc1cc(O)c2c(O)c3c(c4c2c1[C@@]1(C4)C(C)=CCCC1(C)C)[C@H](O)[C@@]1(O)CC(=O)C(C(N)=O)=C(O)[C@]1(O)C3=O,-13.9% [at 11.4 µM] (inactive),–
Cc1ccc(C(=O)NC2CCCCC2)cc1,-27.2% (inactive),–
